Results filed as inconclusive are left out. The source made the active and inactive calls. Calls come from the whole dose curve; as a rule, active = well fitted curve in the direction sought with a large enough effect in the signal ratio; inconclusive = small, poorly fitted or top-dose-only effect, or effect the other way, or a change in a side signal; inactive = no such curve, though single readings can be large or run the other way; the % refers to the signal ratio.
Assay: qHTS Assay for Modulators of Human Peripheral Myelin Protein 22 (PMP22) Expression/Activity (AID 1967)
Conditions: Cell-based PMP22 reporter, dual-color luciferase ratio, mouse Pmp22 promoter in mouse Schwann cells; series mostly up to 115 µM
Description: Charcot-Marie-Tooth-Association [CMTA]
NIH Chemical Genomics Center [NCGC]
Charcot-Marie-Tooth (CMT) disease was first characterized by Jean-Martin Charcot and Pierre Marie in France and, independently, by Howard Henry Tooth in England in 1886. CMT is one of the most common inherited neurological diseases, affecting about 125,000 Americans. […] The most common cause of CMT is known as CMT1A, and is caused by a duplication of the PMP22 gene, leading to over-expression of this protein. PMP22 is a glycosylated intrinsic membrane protein accounting for 2-5% of the myelin protein content and over-expression leads to demyelination and subsequently axonal loss.
A cell-based assay for PMP22 expression modulation was developed by Drs. Ned Mantei and Ueli Suter on behalf of the CMTA. This assay employs a mouse Schwann cell line, MSC80 (Boutry et al., 1992), that was engineered to have the mouse Pmp22 promoter driving expression of a green light-emitting click beetle luciferase (CBG68; Chroma-Gl developed by Promega Corp). A red light-emitting click beetle luciferase (CBR; developed by Promega Corp: CBG68 and CBR differ by only a few amino acids within the D-luciferin binding pocket) under control of the EF-alpha promoter is also stably expressed in the same cells for use as an internal control for nonspecific promoter- or reporter-based effects.
NCGC Assay Protocol Summary:
Cells were seeded in white solid 1536-well plates at between 500-750 cells/4uL in DMEM medium containing 10% FBS, w/o phenol red. After overnight incubation at 37 degree Celsius/5% C02, 23 nL of compounds or DMSO were delivered to each well using a pin tool, followed by 24h-incubation at 37 degree Celsius/5% C02. Then 4 uL Chroma-Glo luminescent substrate mix (Promega) was added to each well. Luminescence was measured on a ViewLux plate reader (Perkin Elmer) using a 540/25 nm filter for green luminescence and a 618/8 nm filter for red luminescence. The green and red luminescent signals were corrected for red and green luminescence filter overlap using filter calibration constants (determined using control cell lines expressing either the green or red CBLuc reporters using the procedures given in Davis et al., 2007). The %Activity was determined from the ratio of corrected green/red luminescent values. Green luminescent and ratio %Activity was determined by normalizing to the signal between of untreated cells (0% Activity)
Keywords: luminescence, PMP22, CMT1A, NCGC, CMTA, qHTS
Concentration-response curves were fitted to the signals arising from the green luminescence (PMP22 promoter driven expression) and the red luminescence (control promoter) as well as the calculated ratio. The concentration-effect curves were then classified based on curve quality (r2), response magnitude and degree of measured activity.

Row | SMILES | outcome
1 | C[C@@H](N)Cc1cnc[nH]1 | inactive
2 | NC(=O)CN1CC(O)CC1=O (stereo not given) | inactive
3 | CCCN1CCC[C@H](c2cccc(O)c2)C1 | inactive
4 | NC(N)=NOCCC(N)C(=O)O (stereo not given) | inactive
5 | Clc1cnc(Oc2ccc(Oc3ncc(Cl)cc3Cl)cc2)c(Cl)c1 | inactive
6 | O=C1CCCN1CC#CCN1CCCC1 | inactive
7 | CC[C@@H]1C(=O)OC[C@@H]1Cc1cncn1C | inactive
8 | NC(CCP(=O)(O)O)C(=O)O (stereo not given) | inactive
9 | C[C@@H]1O[C@H](C[N+](C)(C)C)C[C@H]1O | inactive
10 | CCCN1CCO[C@@H]2c3cc(O)ccc3OC[C@H]21 | inactive
11 | CCCN(CCC)C1CCc2ccc(O)cc2C1 (stereo not given) | inactive
12 | C[N+]1(C)C2CCC1CC(OC(=O)C(CO)c1ccccc1)C2 (stereo not given) | inactive
13 | S=C(NC1CCCCC1)N1CCC(c2cnc[nH]2)CC1 | inactive
14 | Oc1ccc2c3c1O[C@H]1c4[nH]c5c(c4C[C@@]4(O)[C@@H](C2)N(CC2CC2)CC[C@]314)C[C@@]1(O)[C@H]2Cc3ccc(O)c4c3[C@@]1(CCN2CC1CC1)[C@H]5O4 | inactive
15 | CCCN(CCC)[C@@H]1CCc2ccc(O)cc2C1 | inactive
16 | C=CCN1CC[C@]23CCCCC2[C@H]1Cc1ccc(O)cc13 (stereo not given in full) | inactive
17 | CNCCc1c[nH]c2ccc(O)cc12 | inactive
18 | C[N+](C)(C)CC(=O)O | inactive
19 | Cn1cnc(CCN)c1 | inactive
20 | CC(=O)NCCc1c[nH]c2ccccc12 | inactive
21 | O=C(O)CC[N+](=O)[O-] | inactive
22 | NCCc1c[nH]c2ccc(O)cc12 | inactive
23 | O=C(O)[C@@H]1CCN1 | inactive
24 | NC1CCc2cc(O)c(O)cc2C1 (stereo not given) | inactive
25 | NCc1cc(=O)[nH]o1 | inactive
